The results in this text go back to PubChem BioAssay.

Molecules are shown by their SMILES. Several values for one entry are separate records, joined by “and”; a condition that tells them apart may be missing. Equal values may be shown once. Activity calls are given as the source filed them.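 How the source made its calls, unless noted: active means compounds that lower viability of the colon cancer cells in the luminescence readout, with no numeric limit stated; inactive means the rest.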

Assay [1] can be described thus: Wnt pathway potentiators raising nuclear beta-catenin – imaging, WNT3A-conditioned medium, mouse C2C12, NPC library, primary screen (AID 1117326; in the data active means nuclear beta-catenin stimulation mostly above about 4.2%, no sharp cut-off; inactive means mostly below about 10%). To be noted: stronger effect = higher value.
Assay [2] in a line: growth inhibition of GSK3B-pretreated HCT116 cells – cell-based, CellTiter-Glo, 0.2 to 20 µM (AID 1117336;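 active means compounds lowering colon cancer cell viability after pretreatment blocking the GSK3B kinase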). As to conditions: HCT116 viability after GSK3B inhibitor, at 20 µM, stronger effect = higher value. In general terms: In ATP-based viability assays light output follows the ATP content of the culture.
Assay [3] in a line: HCT116 colon cancer cell growth inhibition, primary screen, CellTiter-Glo luminescence, NPC library (AID 1117342;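 active means compounds that lower survival of HCT116 colon cancer cells in the luminescence readout, no numeric limit stated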). To be noted: at 20 µM (top of the series).
Assay [4] is described as follows: reduced SW480 viability measured with CellTiter-Glo, NPC library, primary (AID 1117343). As to conditions: CellTiter-Glo luminescence; at 20 µM (top of the series) unless noted.
Assay [5] can be described thus: NPC library primary testing for decreased DLD-1 cell viability via CellTiter-Glo (AID 1117346;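 active means compounds that lower survival of DLD-1 colon cancer cells in the luminescence readout, no cutoff given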). To be noted: DLD-1 viability, CellTiter-Glo luminescence; at 20 µM (top of the series).
A short description of assay [6]: compounds altering viability of human ES cells (AID 493140; call rule not given here;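 further: cells exposed to compounds for four days before counting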). As to conditions: human embryonic stem cell survival screen; stronger effect = higher value.
A short description of assay [7]: stimulators of insulin release from INS-1E, primary screen, cell-based, 5 mM glucose, NPC library (AID 1117329;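 active means compound raises insulin release from rat beta cells at 5 mM glucose, no numeric limit stated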). To be noted: rat INS-1E insulin secretion, at 10 µM, stronger effect = higher value.
The nature of assay [8]: inhibition of endothelial tube formation, primary screen, imaging, VEGF stimulated, CD31 staining, tube area, NPC library (AID 1117340;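 active means compound that reduces growth-factor-driven endothelial tube area in a mixed cell culture, no cutoff stated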). As to conditions: VEGF-stimulated ADSC/ECFC co-culture, at 10 µM, stronger effect = higher value.
The nature of assay [9]: GLP1 release stimulators, primary, NCI-H716, NPC library (AID 1117341;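 active means compound raises GLP1 secretion from the human gut endocrine cells, with no numeric limit stated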). As to conditions: NCI-H716 cells, at 10 µM, stronger effect = higher value.
Assay [10] concerns the target 6-phosphogluconate dehydrogenase, decarboxylating (Homo sapiens) (UniProt P52209). Description: inhibition of human phosphogluconate dehydrogenase – biochemical, recombinant enzyme, NADPH absorbance, primary screen (AID 1159550;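 active means at least 20% inhibition of 6-phosphogluconate dehydrogenase activity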). As to conditions: recombinant 6PGD, NADPH absorbance 341 nm; at 10 µM; stronger effect = higher value.
A short description of assay [11]: modulation of C. elegans fzo-1 (AID 1259413; call rule not given here;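 further: fzo-1 mutant C. elegans worms in liquid wells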). To be noted: C. elegans fzo-1 modulator screen, mean read-out; stronger effect = higher value.
Assay [12] is described as follows: EMT-state selective cytotoxicity in co-culture – imaging, PC-3E GFP, TEM4-18 mCherry, primary screen (AID 1345086;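 active means compounds killing one labelled cell type while sparing the other, by normalised counts and ratio limits, not self-fluorescent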;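 on all read-outs here: cells exposed to compound for 72 h before imaging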;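 on red/green cell ratio (normalised): normalised mesenchymal count divided by normalised epithelial count so high means epithelial killing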). As to conditions: PC-3E GFP / TEM4-18 mCherry co-culture, imaging cell counts, at 1 µM; for red/green cell ratio (normalised): actives lie on both sides, counts scaled to control wells, 1 = unselective.
Assay [13] in a line: MELAS cybrid and Rieske KO viability enhancers – cell-based, MELAS cybrids, Rieske KO mouse fibroblasts, CellTiter-Glo, primary screen (AID 1508586;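 active means mean z-score across replicates of 1.96 or higher in either the MELAS or the Rieske mutant cell line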;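 further: z relative to plate mean and SD of compound and empty wells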). As to conditions: low glucose.
The target in assay [14] is NAD(+) hydrolase SARM1 (Homo sapiens) (UniProt Q6SZW1). Description: blocking NAD cleavage by SARM1 SAM-TIR – cell lysate, NAD-Glo luminescence (AID 1508614;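 active means compound whose remaining NAD level is above about 45 nM, limit read from the data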). As to conditions: SAM-TIR HEK293T lysate NADase, at 1 µM, stronger effect = higher value.
Sequence of NAD(+) hydrolase SARM1 (Homo sapiens) (Q6SZW1 whole entry, looked up, the tested form may be a part): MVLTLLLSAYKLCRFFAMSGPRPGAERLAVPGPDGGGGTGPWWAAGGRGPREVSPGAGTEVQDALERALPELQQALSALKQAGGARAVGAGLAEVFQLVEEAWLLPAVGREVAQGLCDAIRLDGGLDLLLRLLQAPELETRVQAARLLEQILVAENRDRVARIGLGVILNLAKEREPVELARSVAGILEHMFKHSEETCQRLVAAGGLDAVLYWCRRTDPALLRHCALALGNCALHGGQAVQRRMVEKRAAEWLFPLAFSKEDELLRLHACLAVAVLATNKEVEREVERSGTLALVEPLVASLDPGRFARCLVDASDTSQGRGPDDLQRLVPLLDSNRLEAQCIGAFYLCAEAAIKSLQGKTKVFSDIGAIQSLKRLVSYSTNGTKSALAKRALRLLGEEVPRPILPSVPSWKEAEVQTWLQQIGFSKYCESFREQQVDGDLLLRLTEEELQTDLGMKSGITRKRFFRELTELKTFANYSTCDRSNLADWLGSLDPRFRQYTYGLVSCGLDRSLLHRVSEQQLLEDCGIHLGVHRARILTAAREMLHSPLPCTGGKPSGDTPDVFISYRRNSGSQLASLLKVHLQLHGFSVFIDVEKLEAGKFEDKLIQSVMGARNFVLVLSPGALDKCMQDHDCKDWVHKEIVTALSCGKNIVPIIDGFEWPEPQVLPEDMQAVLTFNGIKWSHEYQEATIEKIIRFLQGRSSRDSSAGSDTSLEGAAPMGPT
Assay [15] deals with Mitogen-activated protein kinase 7 (Homo sapiens) (UniProt Q13164). Description: Gal4-ERK5 driven luciferase induction – cell-based, HTS, primary screen (AID 1508626;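 active means luciferase signal above three times the same-plate solvent-only control wells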;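 further: luciferase driven by Gal4-ERK5 fusion binding five Gal4 sites before minimal TATA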). As to conditions: HeLa Gal4-ERK5 transactivation, 18 h, at 5 µM, stronger effect = higher value.
Sequence of Mitogen-activated protein kinase 7 (Homo sapiens) (Q13164 whole entry, looked up, the tested form may be a part): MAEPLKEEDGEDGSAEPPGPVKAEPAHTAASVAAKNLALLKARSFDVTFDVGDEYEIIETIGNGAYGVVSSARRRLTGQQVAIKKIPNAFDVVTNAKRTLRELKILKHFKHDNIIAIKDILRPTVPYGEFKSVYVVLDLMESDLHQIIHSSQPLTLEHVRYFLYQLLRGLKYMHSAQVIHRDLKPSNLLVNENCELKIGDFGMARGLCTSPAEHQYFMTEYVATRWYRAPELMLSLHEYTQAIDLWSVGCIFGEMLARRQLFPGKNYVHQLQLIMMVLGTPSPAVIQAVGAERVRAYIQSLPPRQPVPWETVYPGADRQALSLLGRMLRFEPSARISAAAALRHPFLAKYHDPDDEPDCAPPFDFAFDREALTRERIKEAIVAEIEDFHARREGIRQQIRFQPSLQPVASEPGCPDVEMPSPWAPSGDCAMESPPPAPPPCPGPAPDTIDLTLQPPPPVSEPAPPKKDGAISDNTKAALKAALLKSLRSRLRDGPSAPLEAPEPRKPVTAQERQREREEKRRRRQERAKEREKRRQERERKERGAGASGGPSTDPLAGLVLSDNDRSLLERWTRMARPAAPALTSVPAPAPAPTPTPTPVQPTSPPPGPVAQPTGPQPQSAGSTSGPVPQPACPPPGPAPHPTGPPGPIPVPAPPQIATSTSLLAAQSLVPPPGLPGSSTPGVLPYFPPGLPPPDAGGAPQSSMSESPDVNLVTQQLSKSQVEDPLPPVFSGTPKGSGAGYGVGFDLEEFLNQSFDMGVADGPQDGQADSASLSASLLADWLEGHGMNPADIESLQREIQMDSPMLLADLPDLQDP
Assay [16] is described as follows: P. berghei load reduction in hepatocytes – cell-based, HepG2, luciferase luminescence, HepG2 viability, primary screen (AID 624349; in the data active means parasite load remaining mostly below about 12%, no sharp cut-off; inactive means mostly above about 10%;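 further: 100% = mean of DMSO negative control wells on the same plate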). As to conditions: P. berghei liver stage in HepG2, luciferase luminescence, concentration not given here; parasite load remaining: stronger effect = lower value; viability: measured here: HepG2 viability without parasites.
Assay [17] can be described thus: viability loss with induced miR-34 in A549 – imaging, A549 dox-inducible miR-34, nuclei and caspase counts, primary screen (AID 1347080;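 active means compounds whose cell count with miR-34 switched on is under 0.7 times the count with it off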). As to conditions: A549 miR-34 inducible, Hoechst nuclei count, 48 h.
Assay [18] in a line: galactose survival enhancers in mitochondrial complex I cybrids – cell-based, galactose medium, ATP luminescence, primary screen (AID 1645843;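 active means z-score of at least 1.8 in each of two replicates, scored against plate mean and spread of sample wells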;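 further: positive z means more ATP and so rescue of galactose-driven cybrid death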). To be noted: complex I mutant cybrid cells, 72 h, stronger effect = higher value.
[19] abbreviates: measured here: epithelial PC-3E GFP cell survival.
[20] abbreviates: measured here: mesenchymal TEM4-18 mCherry cell survival.
Setting [21] is: stronger effect = lower value, cell number ratio, induced over uninduced.
Where [22] appears, read: measured here: relative caspase fold change +Dox/-Dox.
The mark [23] stands for this setting: measured here: total cells with miR-34 induction, stronger effect = lower value.
The mark [24] stands for this setting: measured here: total cells without miR-34 induction.

Sequence of 6-phosphogluconate dehydrogenase, decarboxylating (Homo sapiens) (P52209 whole entry, looked up): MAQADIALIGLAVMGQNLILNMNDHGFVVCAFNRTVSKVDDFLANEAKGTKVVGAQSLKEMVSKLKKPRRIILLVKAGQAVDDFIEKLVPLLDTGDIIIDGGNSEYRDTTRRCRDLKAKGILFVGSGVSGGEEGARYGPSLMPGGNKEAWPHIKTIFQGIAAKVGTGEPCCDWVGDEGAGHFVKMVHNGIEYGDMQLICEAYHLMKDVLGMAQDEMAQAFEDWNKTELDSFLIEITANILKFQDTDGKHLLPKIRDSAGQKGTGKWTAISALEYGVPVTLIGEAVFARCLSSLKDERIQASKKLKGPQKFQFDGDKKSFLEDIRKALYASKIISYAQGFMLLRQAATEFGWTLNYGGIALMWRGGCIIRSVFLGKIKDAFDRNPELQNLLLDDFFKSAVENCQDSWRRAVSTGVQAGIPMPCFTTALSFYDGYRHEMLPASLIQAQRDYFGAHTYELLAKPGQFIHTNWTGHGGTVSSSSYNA

In the case of `CCO[C@H](Cc1ccc(OCCc2ccc(OS(C)(=O)=O)cc2)cc1)C(=O)O`, the nuclear beta-catenin stimulation in [1] (at 10 µM) is 1.2% (inactive); in [1] (stimulation, at 2 µM), 7.6%. In addition, the viability decrease in assay [2] is 8.6% (inactive). Moreover, in assay [3], the inhibition of viability was -7.7% (inactive). Besides, the viability decrease (inhibition) is -5.9% (inactive) in assay [4] and -11.3% (inactive) in assay [5].

As for `O=C(CCCN1CCC(O)(c2ccc(Cl)cc2)CC1)c1ccc(F)cc1`, the survival in assay [6] was 6.08 (inactive). The insulin secretion stimulation in [7] was 10.8% (inactive). For the same molecule, in assay [2], the viability decrease was 75.7% (active). In assay [8], the tube area decrease is -3.9% (inactive). For the same molecule, the GLP1 secretion stimulation in assay [9] is 7.5% (inactive). Further, the inhibition of viability in assay [3] was 63.5% (active). The viability decrease (inhibition) in assay [4] is 66.8% (active); in assay [5], 35.5% (inactive). Also, in [10], the inhibition was -6.6% (inactive). Moreover, in assay [11], the mean signal is 271 (inactive). For the same molecule, the red/green cell ratio (normalised) in assay [12] was 0.92 (inactive). Further, the normalised cell number was found to be 0.87 in assay [12] (setting [19]) and 0.8 in assay [12] (setting [20]). Further, the z-score is -0.322 (inactive) and 0.952 (inactive) and 0.0534 (inactive) in assay [13] (MELAS cybrid survival, CellTiter-Glo 48 h, stronger effect = higher value); -0.84 and 0.343 and 0.587 in assay [13] (Rieske KO mouse fibroblast survival, CellTiter-Glo 72 h). In assay [14], the remaining NAD was 10 nM (inactive). Moreover, in [15], the luciferase signal is 40 AU (inactive).

As to `COCCCOc1ccnc(CS(=O)c2nc3ccccc3[nH]2)c1C` (stereo not given), the parasite load remaining in assay [16] is 32% (inactive) and 56.4% (inactive). Also, the viability in [16] is 108% and 71%. Further, the nuclear beta-catenin stimulation in [1] (at 10 µM) was 0% (inactive); in assay [1] (stimulation, at 2 µM), 9.8%. For the same molecule, in assay [2], the viability decrease is 32.7% (inactive). The inhibition of viability in assay [3] is 20.2% (inactive). For the same molecule, the viability decrease (inhibition) in assay [4] was 4.6% (inactive); in assay [5] it was -10.8% (inactive). Also, in [11], the mean signal is 232 (inactive). For the same molecule, the red/green cell ratio (normalised) in [12] was 0.79 (inactive). The values for the normalised cell number in assay [12] (setting [19]) and in assay [12] (setting [20]) were 1.16 and 0.91, respectively. The fold change was 0.932 (inactive) and 0.863 (inactive) in assay [17] (setting [21]); 1.16 and 3.79 in assay [17] (setting [22]). Moreover, the cell count was 9170 and 10700 in [17] (setting [23]); 9840 and 12400 in assay [17] (setting [24]). Also, in assay [14], the remaining NAD was 10 nM (inactive). Further, the luciferase signal in [15] was 200 AU (inactive). Also, in [18], the z-score was -0.225 (inactive).

On to `CC(C)(C)NC(=O)[C@@H]1C[C@@H]2CCCC[C@H]2CN1C[C@@H](O)[C@H](Cc1ccccc1)NC(=O)[C@H](CC(N)=O)NC(=O)c1ccc2ccccc2n1`, for which the insulin secretion stimulation in assay [7] is 1.9% (inactive). Besides, the viability decrease in assay [2] was 45.8% (inactive). Besides, in assay [8], the tube area decrease is 29.6% (inactive). In assay [9], the GLP1 secretion stimulation was -3.7% (inactive). Also, in [3], the inhibition of viability is 74% (active). The viability decrease (inhibition) in assay [4] was 92.3% (active); in [5], 88.3% (active).

Turning to `CC1(C)[C@H](C(=O)O)N2C(=O)C[C@H]2S1(=O)=O`, the parasite load remaining in assay [16] is 25.7% (inactive). Moreover, the viability in assay [16] was found to be 74%. Besides, the insulin secretion stimulation in [7] is -1.5% (inactive). Besides, the viability decrease in [2] was 0.3% (inactive). Further, the tube area decrease in assay [8] is -3.3% (inactive). Further, in assay [9], the GLP1 secretion stimulation is -0.3% (inactive). Besides, the inhibition of viability in assay [3] was -13.6% (inactive). Also, the viability decrease (inhibition) is 6.5% (inactive) in assay [4] and 3.8% (inactive) in assay [5]. Besides, the fold change in assay [17] (setting [21]) is 0.988 (inactive) and 0.885 (inactive) and 0.887 (inactive); in assay [17] (setting [22]), 0.598 and 0.786 and 1.47. In addition, the cell count in [17] (setting [23]) was 7470 and 7970 and 9900; in assay [17] (setting [24]), 7550 and 9000 and 11200. For the same molecule, the remaining NAD in [14] was 10 nM (inactive). Moreover, the z-score in assay [18] was 0.33 (inactive).

In the case of `CC1(C)CC2C1CC[C@]1(CBr)CCC3C(CC(=O)O)C(=O)O[C@@]32C1` (stereo not given in full), in assay [10], the inhibition was 14.7% (inactive).

By inhibition is commonly meant the relative decrease from the control value, in per cent. For orientation: viability means a read-out of living cells in per cent, often relative to untreated cells.
